Rin1-Abl PPI inh: inhibitors of Rin1-Abl protein binding, primary screen, biochemical, TR-FRET | Tyrosine-protein kinase ABL1 (Homo sapiens) + Ras and Rab interactor 1 (Homo sapiens), … | inhibition, % at 7.35 µM | 360,000 compounds, 0.4% hits | AID 588664, 2011; in the data active = inhibition above about 5%, passing the limit was not always enough
Hck Nef HTS: inhibitors of Nef-activated human Hck kinase, primary screen, biochemical, Z-Lyte FRET, 384-well, Hck-YEEI | inhibition, % at 20 µM | Tyrosine-protein kinase HCK (Homo sapiens), P08631 | AID 463187, 2010 | Recombinant Hck-YEEI plus Nef, Z-Lyte FRET kinase assay | 220,000 compounds, 0.68% hits;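 active = Hck-Nef kinase inhibition above about 50%, limit read from the data; inactive = inhibition below that limit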;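 note: 0% = DMSO with Hck plus Nef and 100% = Hck alone without Nef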
LYPLA2 counter: LYPLA2 inhibitors, primary screen, counter-screen for PME1 inhibitor project, biochemical, fluorescence polarization, FP-Rh probe ABPP | recombinant LYPLA2 | inhibition, % at 5.9 µM | 320,000 compounds, 0.38% hits;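 active = inhibition above the screen-wide mean plus 3 SD, limit set per campaign, cut at about 26% in these data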;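 note: 0% = LYPLA2 with DMSO and 100% = wells lacking LYPLA2 enzyme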
PREPL inhibitor: PREPL enzyme inhibitors, primary screen, biochemical, fluorescence polarization | Prolyl endopeptidase-like (Homo sapiens), Q4J6C6 | recombinant PREPL, fluorescence polarization activity-based probe | inhibition, % at 5.96 µM | 320,000 compounds, 0.68% hits | AID 2751, 2010; in the data active = inhibition above about 43%;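 note: 0% = enzyme with DMSO and 100% = wells lacking enzyme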
Target sequence (Q4J6C6 whole entry, looked up): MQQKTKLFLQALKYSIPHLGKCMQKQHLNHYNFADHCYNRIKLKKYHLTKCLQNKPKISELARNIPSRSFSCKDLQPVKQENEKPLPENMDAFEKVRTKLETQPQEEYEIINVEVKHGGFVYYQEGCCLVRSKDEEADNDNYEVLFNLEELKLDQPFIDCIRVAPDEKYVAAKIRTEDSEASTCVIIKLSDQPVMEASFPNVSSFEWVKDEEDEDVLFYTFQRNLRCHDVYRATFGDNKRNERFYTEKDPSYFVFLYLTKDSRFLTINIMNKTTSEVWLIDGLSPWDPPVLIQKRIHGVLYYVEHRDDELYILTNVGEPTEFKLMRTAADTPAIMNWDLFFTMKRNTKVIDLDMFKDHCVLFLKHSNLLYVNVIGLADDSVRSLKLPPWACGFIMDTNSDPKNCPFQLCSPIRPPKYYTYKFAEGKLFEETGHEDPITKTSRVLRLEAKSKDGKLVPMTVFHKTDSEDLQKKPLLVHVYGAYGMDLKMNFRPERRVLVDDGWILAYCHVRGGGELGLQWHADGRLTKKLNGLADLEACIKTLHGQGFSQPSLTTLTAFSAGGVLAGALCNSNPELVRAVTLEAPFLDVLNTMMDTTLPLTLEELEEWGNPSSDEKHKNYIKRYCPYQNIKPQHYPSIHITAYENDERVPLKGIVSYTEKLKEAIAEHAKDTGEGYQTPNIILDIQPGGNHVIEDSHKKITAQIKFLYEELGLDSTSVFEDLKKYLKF
LYPLA1 counter: LYPLA1 inhibitors, primary screen, counter-screen for PME1 inhibitor project, biochemical, fluorescence polarization, FP-Rh probe ABPP; Acyl-protein thioesterase 1 (Homo sapiens), O75608; recombinant LYPLA1; inhibition, % at 5.9 µM; 320,000 compounds, 0.16% hits;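 active = inhibition above the mean of all tested compounds plus 3 SD, set per campaign, cut at about 14% in these data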;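 note: inhibitors block serine hydrolase probe labeling of LYPLA1 so polarization falls; 0% = enzyme with DMSO and 100% = wells lacking LYPLA1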
p97 inhibitor: inhibitors of human p97 ATPase, primary screen, biochemical; Transitional endoplasmic reticulum ATPase (Homo sapiens), P55072; recombinant p97 ATPase, Kinase-Glo ATP luminescence, 3 h; inhibition, % at 8 µM; 220,000 compounds, 0.42% hits; in the data active = inhibition above about 15%;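 note: 0% = DMSO vehicle and 100% = wells lacking enzyme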
p97 inh conf: p97 ATPase inhibitors, retest, confirmation, biochemical. shares compounds with p97 inhibitor. inhibition, % at 8 µM. 760 compounds, 44% hits. recombinant p97 ATPase, Kinase-Glo ATP luminescence;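 active = percent inhibition of p97 ATPase above a set limit, the primary screen's mean plus 3 SD, cut at about 15% in these data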;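 note: 0% = DMSO wells and 100% = wells lacking p97 protein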
The depositor's hits bear a star. Shown are actives, neighbours in structure and some others; about 1.7% of the full set was active somewhere.

`Oc1[nH]c2ccc(Br)cc2c1N=NC(=S)Nc1ccc(F)cc1` gave Rin1-Abl PPI inh 1, Hck Nef HTS 15, LYPLA2 counter -9, PREPL inhibitor 17, LYPLA1 counter -9 and p97 inhibitor 3.
Screening Cc1nn(-c2ccccc2C(=O)O)c(=O)c2ccccc12 returned Rin1-Abl PPI inh -2, Hck Nef HTS 1, LYPLA2 counter -1, PREPL inhibitor -6, LYPLA1 counter 3 and p97 inhibitor 5.
Screening O=C(Nc1c[nH]c(=O)[nH]c1=O)c1cccc([N+](=O)[O-])c1 returned Rin1-Abl PPI inh 2.
Screening O=C(c1ccco1)N1CCN(C(=S)Nc2ccccc2C(F)(F)F)CC1 returned Rin1-Abl PPI inh 1, LYPLA2 counter -1, PREPL inhibitor 11 and LYPLA1 counter 2.
`O=C(CSc1ccsc1[N+](=O)[O-])N1CCN(c2ccccn2)CC1` gave Rin1-Abl PPI inh -4, Hck Nef HTS 20, LYPLA2 counter -1, PREPL inhibitor 21, LYPLA1 counter -3, p97 inhibitor 18* and p97 inh conf 8.
Screening Cc1c(C(=O)NCC2CCCO2)oc2ccc(Br)cc12 (stereo not given) returned Rin1-Abl PPI inh -2, LYPLA2 counter 7, PREPL inhibitor 21 and LYPLA1 counter 2.
`O=C(CSc1ncnc2scc(-c3ccccc3)c12)Nc1ccc(C(=O)O)cc1` gave Rin1-Abl PPI inh 1, Hck Nef HTS 2, LYPLA2 counter -3, PREPL inhibitor -4, LYPLA1 counter -4, p97 inhibitor 20* and p97 inh conf 17*.
Screening CC[C@@]1(C(=O)OC)N[C@H](CN(C)S(=O)(=O)c2ccc(F)cc2)[C@@H]2C(=O)N(C)C(=O)[C@@H]21 returned Rin1-Abl PPI inh -3 and PREPL inhibitor 8.
`CCOC(=O)CNC(=O)c1ccc2[nH]c3ccccc3c2c1` gave Rin1-Abl PPI inh 0, Hck Nef HTS 14, LYPLA2 counter -2, PREPL inhibitor 15, LYPLA1 counter 1, p97 inhibitor 15* and p97 inh conf 11.
For C#CCOCCOCCOCCNc1nc(N2CCN(C(=O)[C@H](Cc3ccc(O)cc3)n3cc([C@@H](N)CC(C)C)nn3)CC2)nc(N2CCN(C(=O)[C@H](Cc3ccc(O)cc3)n3cc([C@@H](N)CC(C)C)nn3)CC2)n1 the results were Hck Nef HTS -2, LYPLA2 counter 6, PREPL inhibitor 21, LYPLA1 counter 1, p97 inhibitor 18* and p97 inh conf 14.
`Fc1ccccc1-c1nc(NCc2ccco2)c2ccccc2n1` gave Rin1-Abl PPI inh 4, Hck Nef HTS 19, LYPLA2 counter -1, PREPL inhibitor 1, LYPLA1 counter -6, p97 inhibitor 22* and p97 inh conf 28*.
CCCC(C(=O)NC1CCCC1)N(CCCN1CCOCC1)C(=O)c1snc(C(N)=O)c1N (stereo not given) was read as Rin1-Abl PPI inh -4, Hck Nef HTS 1, LYPLA2 counter -5, PREPL inhibitor 10, LYPLA1 counter 0, p97 inhibitor 16* and p97 inh conf 5.
For N/C(=N\NC(=O)c1cccc(F)c1)c1cc2ccccc2oc1=O the results were Rin1-Abl PPI inh -1, Hck Nef HTS -2, LYPLA2 counter -6, PREPL inhibitor 1, LYPLA1 counter 0, p97 inhibitor 16* and p97 inh conf 8.
C=CCNC(=O)C(C#N)c1nc2ccccc2nc1N1CCCCCC1 (stereo not given) was read as Rin1-Abl PPI inh -1, Hck Nef HTS 2, LYPLA2 counter 6, PREPL inhibitor 17, LYPLA1 counter 2, p97 inhibitor 21* and p97 inh conf -2.
O=C(N/N=C/c1ccc(Cl)cc1Cl)c1cccc(F)c1 was read as Rin1-Abl PPI inh 0, Hck Nef HTS -2, LYPLA2 counter -6, PREPL inhibitor -3, LYPLA1 counter -7 and p97 inhibitor -2.
